Data on six compounds can be found in PubChem BioAssay.

The nature of assay [1]: EMT-state selective cytotoxicity in co-culture – imaging, PC-3E GFP, TEM4-18 mCherry, primary screen (AID 1345086;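 active = compounds killing one labelled cell type while sparing the other, by normalised counts and ratio limits, not self-fluorescent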;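 for all read-outs here: cells exposed to compound for 72 h before imaging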;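 for red/green cell ratio (normalised): normalised mesenchymal count divided by normalised epithelial count so high means epithelial killing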). The note with it: PC-3E GFP / TEM4-18 mCherry co-culture, imaging cell counts, at 1 µM; for red/green cell ratio (normalised): actives lie on both sides, counts scaled to control wells, 1 = unselective.
The nature of assay [2]: viability loss with induced miR-34 in A549 – imaging, A549 dox-inducible miR-34, nuclei and caspase counts, primary screen (AID 1347080). The settings on record: A549 miR-34 inducible, Hoechst nuclei count, 48 h.
A short description of assay [3]: compounds altering circadian rhythm period length – cell-based, LOPAC library, luminescence reporter (AID 2774; call rule not given here;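 note: values are relative to mean of DMSO wells on each plate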). The settings on record: circadian reporter cells, at 7 µM, actives lie on both sides.
Assay [4] deals with Hepatitis C virus NS3 helicase. Briefly: blockers of NS3h binding to ssDNA – biochemical, fluorescence polarization, LOPAC1280 library, primary screen (AID 687035; in the data active = inhibition above about 37%). The note with it: Purified HCV NS3 helicase, Cy5-dT15 ssDNA binding fluorescence polarization; stronger effect = higher value; concentration not given here.
Assay [5] is described as follows: compounds altering Cy5-DNA-NS3h complex signal – biochemical, LOPAC1280, artefact control for HCV NS3 helicase inhibitor project (AID 687037; call rule not given here). The settings on record: Cy5-DNA-NS3h complex fluorescence interference counterscreen. (In general: Counterscreens check selectivity or assay interference.)
Assay [6] can be described thus: blockers of cellular phospholipid synthesis – cell-based, LOPAC library, screen 4, primary screen (AID 1347384; call rule not given here). The settings on record: animal cells, phospholipid biosynthesis inhibition screen; at 10 µM.
In assay [7] the target is Mitogen-activated protein kinase 7 (Homo sapiens) (UniProt Q13164). Put plainly: Gal4-ERK5 driven luciferase induction – cell-based, HTS, primary screen (AID 1508626;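 active = luciferase signal above three times the same-plate solvent-only control wells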;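 note: luciferase driven by Gal4-ERK5 fusion binding five Gal4 sites before minimal TATA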). The settings on record: HeLa Gal4-ERK5 transactivation, 18 h, at 5 µM, stronger effect = higher value.
Mitogen-activated protein kinase 7 (Homo sapiens), sequence (Q13164 whole entry, looked up, the tested form may be a part): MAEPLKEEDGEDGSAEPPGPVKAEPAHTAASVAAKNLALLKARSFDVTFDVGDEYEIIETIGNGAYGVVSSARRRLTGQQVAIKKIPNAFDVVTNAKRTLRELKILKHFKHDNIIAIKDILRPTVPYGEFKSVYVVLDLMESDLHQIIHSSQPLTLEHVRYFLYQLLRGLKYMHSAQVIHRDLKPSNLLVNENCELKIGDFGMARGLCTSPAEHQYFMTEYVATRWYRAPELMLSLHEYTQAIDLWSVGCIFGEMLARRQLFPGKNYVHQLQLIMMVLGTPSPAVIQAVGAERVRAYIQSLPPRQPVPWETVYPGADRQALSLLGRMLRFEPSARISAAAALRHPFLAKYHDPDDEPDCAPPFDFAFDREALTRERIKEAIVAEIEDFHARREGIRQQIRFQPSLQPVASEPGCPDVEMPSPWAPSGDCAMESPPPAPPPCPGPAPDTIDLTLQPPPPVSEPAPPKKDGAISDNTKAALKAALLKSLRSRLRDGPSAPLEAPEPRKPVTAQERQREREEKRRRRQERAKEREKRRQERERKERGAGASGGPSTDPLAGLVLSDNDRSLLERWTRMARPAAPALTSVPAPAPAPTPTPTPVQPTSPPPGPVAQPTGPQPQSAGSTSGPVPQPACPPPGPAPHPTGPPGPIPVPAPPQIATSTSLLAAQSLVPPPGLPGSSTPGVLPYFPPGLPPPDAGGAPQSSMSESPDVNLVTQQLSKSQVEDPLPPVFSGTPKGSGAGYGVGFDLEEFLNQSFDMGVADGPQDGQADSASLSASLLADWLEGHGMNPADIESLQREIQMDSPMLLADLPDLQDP
The nature of assay [8]: galactose survival enhancers in mitochondrial complex I cybrids – cell-based, galactose medium, ATP luminescence, primary screen (AID 1645843;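 active = z-score of at least 1.8 in each of two replicates, scored against plate mean and spread of sample wells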;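 note: positive z means more ATP and so rescue of galactose-driven cybrid death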). The note with it: complex I mutant cybrid cells, 72 h, stronger effect = higher value.
The nature of assay [9]: blockers of polyQ-driven CASP3 activation – cell-based (AID 1583). The settings on record: polyglutamine-induced caspase-3 activation, cell assay; stronger effect = higher value;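 tested at 10 µM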.
A short description of assay [10]: yeast 75Q aggregation reduction – 75Q-TubU reporter (AID 1593). The settings on record: Yeast 75Q polyglutamine aggregation reporter.
Assay [11] is described as follows: restoration of touch response, mutant HTT neurons – whole organism, C. elegans mechanosensory neurons, N-terminal huntingtin (AID 1599). The note with it: C. elegans polyQ-huntingtin mechanosensory neurons, stronger effect = higher value.
The nature of assay [12]: blockers of cytochrome c efflux from mitochondria – biochemical, purified mitochondria (AID 1603).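 Note: mouse liver mitochondria challenged with calcium chloride; signal normalized to the plate average as 100%.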 The settings on record: stronger effect = lower value.
Assay [13] in a line: polyglutamine aggregate formation blockers (AID 1604). The settings on record: polyglutamine-induced protein aggregation inhibition assay; stronger effect = higher value; tested at 2.5 µM.
The nature of assay [14]: glutamate transport activators, MN-1 cells, MN-1 cell line (AID 1612).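 Note: tested at 1 µM final; 0% = mean of DMSO vehicle wells on each plate; positive means more glutamate uptake than control and negative means less.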 The note with it: MN-1 motor neuron cells, stronger effect = higher value.
Assay [15] in a line: GFP-Q80 aggregate reduction, neuronal-like cells, cell-based, NGF-treated PC12, GFPQ80 (AID 1614).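 Note: lower means fewer inclusions and 0 means no inclusions at all.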 The settings on record: PC12 NGF-treated GFP-polyQ80 inclusion reduction.
The nature of assay [16]: 75Q-TubH aggregate inhibition, S. cerevisiae, yeast (AID 1616). The settings on record: S. cerevisiae 75Q-TubH polyglutamine aggregation suppression; stronger effect = higher value.
A short description of assay [17]: P. berghei load reduction in hepatocytes – cell-based, HepG2, luciferase luminescence, HepG2 viability, primary screen (AID 624349; in the data active = parasite load remaining mostly below about 12%, no sharp cut-off; inactive = mostly above about 10%;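 note: 100% = mean of DMSO negative control wells on the same plate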). The settings on record: P. berghei liver stage in HepG2, luciferase luminescence, concentration not given here; parasite load remaining: stronger effect = lower value; viability: measured here: HepG2 viability without parasites.
A short description of assay [18]: MELAS cybrid and Rieske KO viability enhancers – cell-based, MELAS cybrids, Rieske KO mouse fibroblasts, CellTiter-Glo, primary screen (AID 1508586;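 active = mean z-score across replicates of 1.96 or higher in either the MELAS or the Rieske mutant cell line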;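 note: z relative to plate mean and SD of compound and empty wells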). The settings on record: low glucose.
Assay [19] deals with NAD(+) hydrolase SARM1 (Homo sapiens) (UniProt Q6SZW1). Put plainly: blocking NAD cleavage by SARM1 SAM-TIR – cell lysate, NAD-Glo luminescence (AID 1508614;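 active = compound whose remaining NAD level is above about 45 nM, limit read from the data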;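 note: higher remaining NAD means stronger inhibition of SARM1 NADase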). The note with it: SAM-TIR HEK293T lysate NADase, at 1 µM, stronger effect = higher value.
NAD(+) hydrolase SARM1 (Homo sapiens), sequence (Q6SZW1 whole entry, looked up): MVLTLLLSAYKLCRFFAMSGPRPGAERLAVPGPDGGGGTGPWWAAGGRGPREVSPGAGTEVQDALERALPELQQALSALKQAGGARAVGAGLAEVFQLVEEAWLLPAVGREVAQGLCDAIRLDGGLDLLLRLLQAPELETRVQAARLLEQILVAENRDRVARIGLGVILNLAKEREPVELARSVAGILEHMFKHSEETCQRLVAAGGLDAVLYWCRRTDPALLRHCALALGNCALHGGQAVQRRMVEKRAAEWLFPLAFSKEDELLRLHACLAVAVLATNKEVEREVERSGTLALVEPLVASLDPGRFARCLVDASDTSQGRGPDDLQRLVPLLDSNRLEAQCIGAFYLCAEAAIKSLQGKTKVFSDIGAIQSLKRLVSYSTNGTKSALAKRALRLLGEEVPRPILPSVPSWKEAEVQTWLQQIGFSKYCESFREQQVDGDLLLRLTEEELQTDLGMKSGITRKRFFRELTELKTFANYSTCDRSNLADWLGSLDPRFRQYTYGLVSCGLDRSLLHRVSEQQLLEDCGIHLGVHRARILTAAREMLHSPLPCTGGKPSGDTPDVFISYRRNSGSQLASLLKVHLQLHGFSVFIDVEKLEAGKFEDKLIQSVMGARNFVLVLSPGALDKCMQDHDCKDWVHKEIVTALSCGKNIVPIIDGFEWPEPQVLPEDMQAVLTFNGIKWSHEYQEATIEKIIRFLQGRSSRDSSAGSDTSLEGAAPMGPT
The mark [20] stands for this setting: measured here: epithelial PC-3E GFP cell survival.
[21] abbreviates: measured here: mesenchymal TEM4-18 mCherry cell survival.
[22] abbreviates: stronger effect = lower value, cell number ratio, induced over uninduced.
[23] abbreviates: measured here: relative caspase fold change +Dox/-Dox.
[24] abbreviates: measured here: total cells with miR-34 induction, stronger effect = lower value.
Setting [25] is: measured here: total cells without miR-34 induction.

Values joined by “and” are separate entries in the source; they are usually repeats but may differ in a detail not shown here. Identical values can stand only once. For some of these results: Entries with a potency or affinity are not part of this list. Active and inactive are the calls of the source.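 Rule for the calls, unless noted: active = compounds whose cell count with miR-34 switched on is under 0.7 times the count with it off; inactive = the rest.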

What is called inhibition is the relative decrease from the control value, in per cent. Usually viability stands for the share of living cells, or the viability signal relative to a control.

As for `CCN(CC)C(=O)C1(c2ccccc2)CC1CN` (stereo not drawn), the red/green cell ratio (normalised) in assay [1] is 0.9 (inactive). Moreover, the figures for the normalised cell number in [1] (setting [20]) and in assay [1] (setting [21]) were 1.08 and 0.98, respectively. For the same compound, the figures for the fold change in [2] (setting [22]) and in [2] (setting [23]) were 0.92 (inactive) and 0.893, respectively. Further, the cell count in [2] (setting [24]) amounted to 8180; in [2] (setting [25]), 8890.
With `O=C1c2c(O)cccc2[C@@H](O[C@@H]2O[C@H](CO)[C@H](O)[C@@H](O)[C@H]2O)c2cc(CO)cc(O)c21`, the red/green cell ratio (normalised) in assay [1] was 0.78 (inactive). Also, the normalised cell number amounted to 1.12 in assay [1] (setting [20]) and 0.88 in assay [1] (setting [21]). Moreover, the fold change in [2] (setting [22]) is 0.925 (inactive); in assay [2] (setting [23]), 0.87. The cell count in assay [2] (setting [24]) came out at 8450; in [2] (setting [25]), 9140.
For the compound `O=C(O)c1ccccc1Nc1ccccc1`, the period change in assay [3] was -0.04 h (inactive). The inhibition in assay [4] is 0% (inactive). Moreover, the fluorescence ratio (interference) in assay [5] is 0.9 (inactive). Besides, the red/green cell ratio (normalised) in assay [1] was 0.96 (inactive). In addition, the normalised cell number in assay [1] (setting [20]) stood at 1.09; in [1] (setting [21]), 1.05. The fold change in [2] (setting [22]) is 1.06 (inactive) and 0.981 (inactive); in [2] (setting [23]) it was 2.67 and 0.812. Moreover, the cell count is 10300 and 5440 in assay [2] (setting [24]); 9720 and 5550 in [2] (setting [25]). Moreover, in assay [6], the compound was called inactive. Also, the luciferase signal in assay [7] was 24 AU (inactive). The z-score in [8] is 2.06 (active).
In the case of `Nc1nc(NC2CC2)c2ncn(C3C=C[C@@H](CO)C3)c2n1` (stereo partly drawn), in assay [1], the red/green cell ratio (normalised) was 1.14 (inactive). The figures for the normalised cell number in assay [1] (setting [20]) and in assay [1] (setting [21]) were 1.1 and 1.26, respectively. Moreover, the figures for the fold change in assay [2] (setting [22]) and in assay [2] (setting [23]) were 0.995 (inactive) and 0.706, respectively. Further, the cell count came to 8880 in assay [2] (setting [24]) and 8920 in [2] (setting [25]).
With `C[C@@H]1CC2C3CCC4=CC(=O)C=C[C@]4(C)[C@@]3(F)[C@@H](O)C[C@]2(C)[C@@]1(O)C(=O)CO` (stereo partly drawn), the inhibition in assay [9] is -20.4%. Besides, the score in assay [10] was determined as 1.07. The compound also registered a rescue above control in assay [11] of -7.18. In addition, the cytochrome c release ratio in assay [12] was determined as 0.84. Also, in assay [13], the inhibition of aggregation worked out at 31.7%. Further, the glutamate uptake change in [14] stood at 53.3%. In assay [15], this compound yielded an inclusion score of 2. Further, the aggregation suppression score in assay [16] was found to be 1.35. Moreover, the parasite load remaining in assay [17] is 152% (inactive) and 64.1% (inactive). For the same compound, the viability in assay [17] is 77.2% and 87.1%. In assay [1], the red/green cell ratio (normalised) is 1.24 (inactive). The normalised cell number in assay [1] (setting [20]) is 1.34; in [1] (setting [21]) it was 1.66. Further, the fold change in assay [2] (setting [22]) is 0.825 (inactive); in [2] (setting [23]) it was 2.2. The figures for the cell count in [2] (setting [24]) and in assay [2] (setting [25]) were 7310 and 8850, respectively.
With `CC1(C)S[C@@H]2[C@H](NC(=O)COc3ccccc3)C(=O)N2[C@H]1C(=O)O`, in [9], the inhibition is 4.98%. The same compound returned a score in assay [10] of 1.39. Further, in [11], the rescue above control worked out at 1.16. Moreover, in assay [12], the cytochrome c release ratio turned out to be 0.65. Besides, the inhibition of aggregation in assay [13] came to 70.1%. For the same compound, the glutamate uptake change in [14] is -6.22%. In assay [15], this compound displayed an inclusion score of 2. The aggregation suppression score in assay [16] amounted to 0.899. For the same compound, the parasite load remaining in [17] was 89.7% (inactive) and 64.4% (inactive) and 28.3% (inactive). For the same compound, the viability in [17] was 71.1% and 91.3% and 70.5%. For the same compound, in assay [1], the red/green cell ratio (normalised) was 1.2 (inactive). In addition, the normalised cell number is 0.81 in assay [1] (setting [20]) and 0.98 in assay [1] (setting [21]). Moreover, the fold change was 0.943 (inactive) and 0.879 (inactive) in [2] (setting [22]); 0.921 and 0.998 in assay [2] (setting [23]). The cell count in assay [2] (setting [24]) is 11800 and 10100; in assay [2] (setting [25]), 12500 and 11500. For the same compound, the z-score in assay [18] (MELAS cybrid survival, CellTiter-Glo 48 h, stronger effect = higher value) is 0.0944 (inactive); in assay [18] (Rieske KO mouse fibroblast survival, CellTiter-Glo 72 h) it was 0.173; in [8], 0.895 (inactive). Further, the remaining NAD in [19] was 10 nM (inactive). For the same compound, the luciferase signal in assay [7] is 64 AU (inactive).
